Measured values: PubChem BioAssay (Tox21)
Inconclusive results are not listed. Activity calls are given as the source filed them. Calls come from the whole dose curve; as a rule, active = well fitted cell-killing curve with a large enough effect in the repeat runs; inconclusive = weak or mixed curves, or effect the other way; inactive = flat fitted curve, though single readings scatter.

Test: qHTS RealTime-Glo MT Cell Viability Assay in HepG2 cells - 0 hour (AID 1224889); note: nearly all actives have a fitted effect of over 50% in size
Settings: RealTime-Glo luminescence; series mostly up to 76.8 µM; activity change, negative = cytotoxicity: at the top concentration
Excerpt: U.S. Tox21 Program National Center for Advancing Translational Sciences [NCATS] NIH Chemical Genomics Center [NCGC] U.S. Environmental Protection Agency [EPA] National Institutes of Environmental Health Sciences [NIEHS] National Toxicology Program [NTP] U.S. Food and Drug Administration [FDA] Tox21 Assay Overview: Measure of cell viability is critical in the cell-base assay. Analysis of cell viability is necessary for the characterization of cell responses to cytotoxic drugs and environmental stress. A RealTime-Glo MT Cell Viability Assay to monitor cell viability in real time of continues cell culture during 40 hours of compound treatment was used to screen Tox21 10K library compounds in HepG2 cells. The RealTime-Glo MT Cell Viability Assay is a nonlytic, homogeneous, bioluminescent method to measure cell viability in real time using a simple, plate-based method. The assay involves adding NanoLuc luciferase and a cell-permeant prosubstrate to cells in culture. Viable cells reduce the proprietary prosubstrate to generate a substrate for NanoLuc luciferase. This substrate diffuses from cells into the surrounding culture medium, where it is rapidly used by the NanoLuc Enzyme to produce a luminescent signal. The signal correlates with the number of viable cells, making the assay well suited for cytotoxicity studies.
Tox21 Assay Protocol Summary: The mixture of HepG2 cell suspension and reagents were dispensed at 600cells/6 ul/well in 1536-well tissue culture treated black solid bottom plates using a Multidrop dispenser. After the assay plates were incubated at a 37 C/5% CO2 incubator for 5 hours, 23 nL of compounds dissolved in DMSO, positive and negative controls was transferred to the assay plate by a pintool work station. The plates were incubated at 37 C for 40 hours. The luminescence intensity were measured at 0h, 8h, 16h, 24h, 32h and 40h time points using ViewLux plate reader during compound treatment.
% is set by controls: 0 for no effect and ±100 for the full control effect.

| Compound | activity change, negative = cytotoxicity |
| --- | --- |
| CCCCCCBr | -0.987% (inactive) |
| CC(Cl)(Cl)[N+](=O)[O-] | 4.26% (inactive) |
| O=C1OC(c2ccc(O)c(S(=O)(=O)O)c2)(c2ccc(O)c(S(=O)(=O)O)c2)c2c(Br)c(Br)c(Br)c(Br)c21 | -0.113% [at 35.3 µM] (inactive) |
| Cc1ncc2n1-c1ccc(Cl)cc1C(c1ccccc1F)=NC2 | -16.7% [at 35.3 µM] (inactive) |
| CCCCc1ccc(O)cc1 | 12.7% (inactive) |
| Cc1ncsc1CCCl | 0.178% [at 35.3 µM] (inactive) |
| CCOP(=S)(OCC)SCSc1ccc(Cl)cc1 | -2.09% (inactive) |
| CC(C)NCC(O)c1ccc(N)c(C#N)c1 (stereo not given) | 2.86% [at 35.3 µM] (inactive) |
| CC1=C(C(=O)Nc2ccccc2)S(=O)(=O)CCO1 | 2.53% (inactive) |
| CNC(=O)Oc1ccc(N(C)C)c(C)c1 | 3.47% (inactive) |
| CNC(=O)N(C)c1nc2ccccc2s1 | 6.61% (inactive) |
| CC(CCc1ccccc1)NC(C)C(O)c1ccc(O)cc1 (stereo not given) | 3.59% [at 35.3 µM] (inactive) |
| O=C1c2ccccc2C(=O)c2ccccc21 | 6.06% [at 15.8 µM] (inactive) |
| OCCSCSCCO | 5.45% (inactive) |
| C#C[C@]1(O)C=C[C@H]2[C@@H]3CCC4=CC(=O)CC[C@@H]4[C@H]3CC[C@@]21CC | -20.2% [at 35.3 µM] (inactive) |
| CC1CCCCC1NC(=O)Nc1ccccc1 (stereo not given) | -1.16% (inactive) |
| CC1CCC(=O)O1 (stereo not given) | 5.67% (inactive) |
| CC(C(=O)c1ccccc1)N(C)C (stereo not given) | 2.48% [at 35.3 µM] (inactive) |
| CNC(=O)Oc1ccccc1C1OCCO1 | 0.527% (inactive) |
| O=[N+]([O-])c1ccc2c3c(cccc13)CC2 | 1.99% (inactive) |

| Compound | activity change, negative = cytotoxicity |
| --- | --- |
| Cc1cccc(C#N)c1 | 6.29% (inactive) |
| CCC#N | 2.91% (inactive) |
| CCOC(=O)C1(c2ccccc2)CCN(CCc2ccc(N)cc2)CC1 | -11.5% [at 35.3 µM] (inactive) |
| C=C(C)[C@@H]1CC=C(C=O)CC1 | -6.12% (inactive) |
| O=C(CCN1CC1)OCC(CO)(COC(=O)CCN1CC1)COC(=O)CCN1CC1 | 1.31% (inactive) |
| COC(=O)COc1ccc(Cl)cc1Cl | -6.02% (inactive) |
| COC(=O)c1ccccc1S(=O)(=O)NC(=O)N(C)c1nc(C)nc(OC)n1 | 0.16% (inactive) |
| C[C@@H]1CN(C2CCC(C#N)(c3ccc(F)cc3)CC2)CC[C@]1(C(=O)O)c1ccccc1 (stereo not given in full) | -3.27% [at 35.3 µM] (inactive) |
| Fc1cc(Br)ccc1CBr | 0.37% [at 35.3 µM] (inactive) |
| CCOP(=S)(OCC)Oc1ncn(-c2ccccc2)n1 | -16.3% (inactive) |
| CC(C(O)c1ccccc1)N(C)C/C=C/c1ccccc1 (stereo not given) | 17.2% [at 35.3 µM] (inactive) |
| O=[N+]([O-])c1cc(Cl)c(Cl)c(Cl)c1 | 15% (inactive) |
| O=C1CN2CCOC2(c2ccccc2Cl)c2cc(Cl)ccc2N1 (stereo not given) | 5.42% [at 35.3 µM] (inactive) |
| CC1(C(=O)Nc2ccc(O)c(Cl)c2Cl)CCCCC1 | 6.72% (inactive) |
| CCOP(=S)(OCC)Oc1nc(Cl)n(C(C)C)n1 | -6.75% (inactive) |
| Nc1ccccc1Cl | 2.12% (inactive) |
| Nc1cnn(-c2ccccc2)c(=O)c1Cl | -1.72% (inactive) |
| C=CCC1=C(C)[C@@H](OC(=O)[C@@H]2[C@@H](C=C(C)C)C2(C)C)CC1=O | -2.5% (inactive) |
| O=C(O)c1cccc(Cl)c1 | 1.39% (inactive) |
| O=C(CCCN1CCC(n2c(=O)[nH]c3ccccc32)CC1)c1ccc(F)cc1 | -20.3% [at 35.3 µM] (inactive) |
